Screening results from PubChem BioAssay.
The list is not random: actives were taken first. Their share in the collection is about 1.3%.
LANA DNA inh: KSHV C-LANA DNA binding inhibition; MBP-C-LANA/FAM-LBS DNA binding, fluorescence polarization; AID 504423; actives 0.078% (n = 340,000); inhibition, % at 9 µM;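 active means highest replicate inhibition at or above 60% at 9 µM, even if other replicates fall short; inactive means all replicates below 60% inhibition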
MCL1-BIM inh: inhibitors of human MCL1 binding to BIM-BH3 peptide; Q07820; GST-MCL1 / FITC-Bim-BH3 fluorescence polarization; inhibition, % at 10.9 µM; actives 0.68% (n = 320,000);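 active means inhibition above the mean inhibition of all tested compounds plus 3 SD, set per campaign, cut at about 40% in these data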;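 further: higher means more loss of mP so more displacement of Bim peptide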
E coli Lon inh: inhibits E. coli Lon protease; inhibition, % at 7.94 µM; actives 0.42% (n = 360,000); P0A9M0; purified E. coli Lon protease, fluorescence polarization; AID 602123; in the data active means inhibition above about 13%, passing the limit was not always enough
BCLXL inh: Bcl-xL (human) inhibition | GST-Bcl-xL / FITC-Bim BH3 peptide fluorescence polarization | inhibition, % at 10.9 µM | actives 0.7% (n = 320,000) | AID 2129;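 active means inhibition above the mean of all tested compounds plus 3 SD, cutoff set per campaign, cut at about 30% in these data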;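 further: inhibitors lower millipolarization by displacing the labeled peptide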
Keap1-Nrf2 PPI: disrupts human Keap1 binding to Nrf2 peptide | Q14145 | Keap1 Kelch-Nrf2 peptide fluorescence polarization, 1536-well | inhibition, % at 9.4 µM | actives 0.15% (n = 340,000); in the data active means inhibition above about 12%;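 further: human Keap1 Kelch domain with fluorescein labeled Nrf2 9mer peptide probe; higher means more block of Keap1 binding to Nrf2 peptide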
Target sequence (Q14145 whole entry, looked up, the tested form may be a part): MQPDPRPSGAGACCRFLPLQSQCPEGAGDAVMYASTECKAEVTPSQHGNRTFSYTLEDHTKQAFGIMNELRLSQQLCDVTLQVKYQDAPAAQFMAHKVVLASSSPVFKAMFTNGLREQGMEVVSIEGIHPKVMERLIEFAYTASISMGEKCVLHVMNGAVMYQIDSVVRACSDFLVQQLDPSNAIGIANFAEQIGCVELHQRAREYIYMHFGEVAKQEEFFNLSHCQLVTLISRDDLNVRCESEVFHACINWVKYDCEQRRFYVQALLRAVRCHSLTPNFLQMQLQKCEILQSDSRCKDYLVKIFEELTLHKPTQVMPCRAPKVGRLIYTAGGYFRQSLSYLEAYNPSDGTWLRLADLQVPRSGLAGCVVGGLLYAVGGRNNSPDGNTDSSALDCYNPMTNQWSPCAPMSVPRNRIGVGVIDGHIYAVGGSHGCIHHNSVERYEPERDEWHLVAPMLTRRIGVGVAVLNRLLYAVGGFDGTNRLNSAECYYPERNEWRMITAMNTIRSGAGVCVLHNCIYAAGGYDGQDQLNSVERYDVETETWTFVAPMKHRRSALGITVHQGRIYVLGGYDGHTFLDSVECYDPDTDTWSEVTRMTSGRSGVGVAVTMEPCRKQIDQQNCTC
GLD-1 TGE inh: GLD-1-TGE RNA interaction inhibition (C. elegans); Q17339; purified GLD-1 + fluorescein TGE RNA, fluorescence polarization; inhibition, % at 5.96 µM; actives 0.44% (n = 320,000); AID 2280;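 active means percent inhibition above a per-plate cutoff, the plate mean of test compounds plus 3 SD, cut at about 30% in these data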
BCLXL inh confirm: counter-screen for MCL1 inhibitors: confirmation of human Bcl-xL inhibitors. shares compounds with MCL1-BIM inh. AID 2166. GST-Bcl-xL / FITC-Bim BH3 peptide FP binding. inhibition, % at 10.9 µM. actives 54% (n = 1,700);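 active means inhibition above a cutoff equal to the mean inhibition of all tested compounds plus 3 SD, cut at about 30% in these data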
MCL1 BIM confirm: confirmation of human MCL1 and BIM-BH3 interaction inhibitors. GST-MCL1 / FITC-Bim-BH3 fluorescence polarization. actives 61% (n = 1,700). inhibition, % at 10.9 µM. shares compounds with MCL1-BIM inh;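 active means inhibition above the average of all tested compounds plus 3 SD, cut at about 40% in these data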
Each line names hits and unclear results; the compound was inactive in the other large screens (follow-up assays come after a bar, where shown).

CNc1ccc(Br)cc(C(=O)/C=C/c2ccc3c(c2)OCO3)c1=O	MCL1-BIM inh 49.5 | BCLXL inh confirm inactive | MCL1 BIM confirm inactive
C=CC[C@@H](CC(=O)N(CCO)Cc1ccccc1)C(=O)N[C@@H](COC(=O)[C@H](CC=C)CC(=O)OC(C)(C)C)Cc1c[nH]c2ccccc12	none (no result: MCL1-BIM inh, BCLXL inh)
CC(=O)NCCc1nc2cc(NC(=O)c3ccccc3C)ccc2n1C	none
Oc1ccc(/C=N/Nc2cc(N3CCCC3)nc(N3CCCC3)n2)cc1O	MCL1-BIM inh 47.9 | BCLXL inh confirm inactive | MCL1 BIM confirm inactive
O=C(Nc1nc(-c2ccco2)c(-c2ccco2)s1)c1cnccn1	MCL1-BIM inh 102, BCLXL inh 33 (no result: LANA DNA inh, E coli Lon inh, Keap1-Nrf2 PPI) | BCLXL inh confirm inactive | MCL1 BIM confirm inactive
CN1CCN(C2=Nc3c(Cl)cc(Cl)c4cccc2c34)CC1	MCL1-BIM inh 80, BCLXL inh 75, GLD-1 TGE inh 40 | BCLXL inh confirm 82 | MCL1 BIM confirm 110
COc1ccc(NC(=S)N(CCc2c(C)[nH]c3ccc(C)cc23)Cc2cccs2)cc1	none
O=C1C2C(C(=O)N1/N=C/c1cc([N+](=O)[O-])c(O)cc1O)C1C=CC2C12CC2 (stereo unspecified)	MCL1-BIM inh 48 | BCLXL inh confirm inactive | MCL1 BIM confirm 59
Oc1ccc(/C=N/Nc2ccnc3cc(Cl)ccc23)c(O)c1O	MCL1-BIM inh 54 | BCLXL inh confirm 33 | MCL1 BIM confirm inactive
COc1ccc2c(c1)c(=O)c(C(=O)c1ccc(C)cc1)cn2CC(=O)Nc1ccc(F)cc1	none
Cc1noc(/C=C/N(C)C)c1S(=O)(=O)N1CCCC(C(=O)N2CCCCC2)C1 (stereo unspecified)	MCL1-BIM inh 66.3, BCLXL inh 72.5, GLD-1 TGE inh 31.9 | BCLXL inh confirm inactive | MCL1 BIM confirm inactive
Clc1cccc(Cc2c(-c3cccc(Br)c3)nc3c4ccccc4ccn23)c1	none (no result: LANA DNA inh, MCL1-BIM inh, BCLXL inh, Keap1-Nrf2 PPI, GLD-1 TGE inh)
O=C(O)c1cc(-c2ccc(/C=C3\NC(=O)N(c4ccc(Cl)cc4)C3=O)o2)ccc1Cl	MCL1-BIM inh 72 | BCLXL inh confirm 32 | MCL1 BIM confirm 55
COc1ccccc1C(=O)C1CCCN(C(=O)c2cccc(-n3cccn3)c2)C1 (stereo unspecified)	none
O=C(COC(=O)c1ccc2ncsc2c1)Nc1ccccc1Cl	none (no result: MCL1-BIM inh, BCLXL inh)
CC(=O)/C=C(\C)Nc1c(C)n(C)n(-c2ccccc2)c1=O	none
CCN1/C(=C\C(=S)Nc2ccccc2)Sc2ccccc21	none
Cc1ccc(NC(=S)Nc2ccc3nc(-c4ccccn4)c(-c4ccccn4)nc3c2)cc1C	MCL1-BIM inh 151, E coli Lon inh 120, BCLXL inh 122, GLD-1 TGE inh 103 | BCLXL inh confirm 61 | MCL1 BIM confirm 62
Cn1c(N)c(C(=O)CSc2nnc(C3CC3)n2-c2ccccc2)c(=O)[nH]c1=O	none (no result: MCL1-BIM inh, BCLXL inh)
OCCCNc1ncnc2c1ncn2[C@H]1CN(C2CCCC2)C[C@@H](CO)O1	none (no result: LANA DNA inh, MCL1-BIM inh, BCLXL inh, Keap1-Nrf2 PPI, GLD-1 TGE inh)
CC1C2C(C)N(C)C(=O)N(C)C2N(C)C(=O)N1C (stereo unspecified)	MCL1-BIM inh 85, BCLXL inh 81, GLD-1 TGE inh 41 | BCLXL inh confirm 74 | MCL1 BIM confirm 90
Cc1c(N)cccc1N	MCL1-BIM inh 52.3, BCLXL inh 69.4 | BCLXL inh confirm inactive | MCL1 BIM confirm inactive
CCCCn1c(N)c(N(CCC(C)C)C(=O)c2ccccc2-n2cnnn2)c(=O)[nH]c1=O	none (no result: MCL1-BIM inh, BCLXL inh, GLD-1 TGE inh)
CC(=O)Nc1ccc(NC(=O)c2c(C)c(-c3ccccc3)nc3ccccc23)cc1	none
CCOCCCn1c(=S)[nH]c2cc(C(=O)NCC(OC)OC)ccc2c1=O	none
O=C(C1CCC(CNS(=O)(=O)c2ccccc2)CC1)N1CCCCC1 (stereo unspecified)	none
CC(C)(C)c1ccc(CC(=O)N2CCC2(C)C(=O)NCc2cccs2)cc1 (stereo unspecified)	none (no result: LANA DNA inh, MCL1-BIM inh, BCLXL inh, Keap1-Nrf2 PPI, GLD-1 TGE inh)
CCn1c(=O)c2sccc2n(Cc2ccccc2)c1=O	none
O=C(O)C1Nc2c(C(=O)N3CCOCC3)cccc2C2C=CCC12 (stereo unspecified)	LANA DNA inh 71.5, MCL1-BIM inh 67.7, BCLXL inh 50.2 | BCLXL inh confirm 42.2 | MCL1 BIM confirm 71.5
CCOc1ccc(S(=O)(=O)Nc2ccc3c(c2)OCO3)cc1	none
CNc1ccc(Br)cc(C(=O)/C=C/c2ccc(OC)cc2)c1=O	none
CCn1cc(CN2CCCC(CNC(=O)COc3ccccc3OC)C2)c(C)n1 (stereo unspecified)	none
COc1cccc(C(=O)OCC(=O)Nc2sc3c(c2C(N)=O)CCC3)c1O	MCL1-BIM inh 50 | BCLXL inh confirm inactive | MCL1 BIM confirm 45
Cc1ccc(S(=O)(=O)c2nc(C)oc2NCc2ccccc2)cc1	MCL1-BIM inh 39.9 (no result: LANA DNA inh, E coli Lon inh, Keap1-Nrf2 PPI) | BCLXL inh confirm inactive | MCL1 BIM confirm 57.2
Nc1ccc2nc(-c3ccccc3)c(-c3ccccc3)nc2c1	MCL1-BIM inh 59.7, BCLXL inh 48.6, GLD-1 TGE inh 73.3 | BCLXL inh confirm 63.5 | MCL1 BIM confirm 54.5
Cn1c(N)c(C(=O)CSc2nc(C3CC3)n(-c3ccccc3)n2)c(=O)[nH]c1=O	MCL1-BIM inh 69 | BCLXL inh confirm inactive | MCL1 BIM confirm inactive
Cc1cccc(-n2c(O)c(C=Nc3ccc4c(c3)OCO4)c3ccccc3c2=O)n1	MCL1-BIM inh 40.4 | BCLXL inh confirm inactive | MCL1 BIM confirm inactive
CCCCC1=CC2=CC(=O)C(C)(OC(=O)CC)C(=O)C2=CN1c1ccc(OC)cc1 (stereo unspecified)	none
O=Cc1cccc(OC(=O)/C=C/c2ccco2)c1	MCL1-BIM inh 50 | BCLXL inh confirm inactive | MCL1 BIM confirm 52
C#CCN(C[C@@H]1[C@@H](OC(=O)NC2CCCC2)[C@@H](OC(=O)NC2CCCC2)CN(C(=O)OC(C)C)N1C(=O)OC(C)C)S(=O)(=O)c1ccc(C)cc1	none (no result: LANA DNA inh, MCL1-BIM inh, BCLXL inh, Keap1-Nrf2 PPI, GLD-1 TGE inh)
Cc1ccc(/C=c2\sc3nc(-c4ccco4)nn3c2=O)o1	MCL1-BIM inh 58.4 | BCLXL inh confirm 45.0 | MCL1 BIM confirm 71.8
CN(C)S(=O)(=O)c1ccc(Cl)c(C(=O)OCC(=O)NNC(=O)c2cccs2)c1	none
O=c1c(-c2ccc([N+](=O)[O-])cc2)coc2c(O)c(O)ccc12	MCL1-BIM inh 45 | BCLXL inh confirm 43 | MCL1 BIM confirm 63
CC(C)C[C@H]1C(=O)N2CCC[C@H]2[C@]2(O)O[C@](NC(=O)C3C=C4c5cccc6[nH]c(Br)c(c56)C[C@H]4N(C)C3)(C(C)C)C(=O)N12 (stereo partly specified)	MCL1-BIM inh 115, BCLXL inh 100, GLD-1 TGE inh 92 | BCLXL inh confirm inactive | MCL1 BIM confirm inactive
O=[n+]1c2c(n([O-])c3cc(F)ccc31)CCCC2	none
